# Assay results taken from PubChem BioAssay (NCATS).
# Results filed as inconclusive are left out. Active and inactive are the calls of the source. Calls follow the shape of the dose curve; as a rule, active = well fitted inhibition curve with a large enough effect; inconclusive = small, poorly fitted or top-dose-only effect; inactive = flat fitted curve, though single readings scatter.
# Molecular target: Lysine-specific demethylase 5B (Homo sapiens) (UniProt Q9UGL1)
# Assay: Optimization screen for KDM5B Histone Demethylases FDH coupled qHTS against the LOPAC library (AID 1347166); as to activity, negative = inhibition: 0% is about no effect
# Conditions: KDM5B demethylation, FDH-coupled NADH fluorescence (FDH is formaldehyde dehydrogenase); series mostly up to 57.5 µM; activity, negative = inhibition: at the top concentration
# Description: Assay Submitter (PI): Qin Yan, Ph.D. (Yale University) and Xiaodong Cheng, Ph.D. (MD Anderson)
# This project was funded as part of the NCI NEXT Program and Chemical Biology Consortium (CBC)
# The histone demethylases, KDM5A and KDM5B catalyze the demethylation of lysine 4 on histone H3 (H3K4me3/2). They
# are overexpressed in a variety of cancers and have been implicated in cancer cell growth, metastasis, drug resistance, and tumor growth. KDM5A is amplified and overexpressed in breast and gastric cancer; and is translocated in leukemia. While KDM5B is highly expressed in human mammary tumors and breast cancer cell lines, but not in normal adult breast tissue. Moreover, knockdown of KDM5B leads to upregulation of tumor suppressor genes, including BRCA1. The goal of this project is to employ qHTS to identify selective small molecule inhibitors of KDM5A/B demethylase activity to better understand the role of KDM5 in cancer and to develop novel therapies.
# We employed an FDH-coupled assay previously reported by Sakurai et al. to monitor in vitro KDM5 demethylase activity. Compounds showing dose response inhibition are re-acquired, validated, and tested for non-specific interference with the formaldehyde dehydrogenase (FDH) counterscreen. True inhibitors are validated using an AlphaLisa secondary screen, which employs an H3K4(me2-1)-specific antibody to monitor demethylation of a biotin-tagged H3K4(me3) peptide substrate. Inhibitors are profiled against KDM4A and KDM6A AlphaLisa counterscreens to determine level of demethylase specificity; and against the TruHits counterscreen to eliminate non-specific inhibitory activity on the AlphaLISA detection method. Selective inhibitors identified from the primary and secondary screening are tested in cells using immunofluorescence to monitor global H3K4 tri-methylation as a measure of KDM5A/B inhibition. This assay is run against the NCGC Lopac collection of about 1,200 compounds to evaluate its amenability to quantitative High Throughput Screening (qHTS) platform.
# Early Translation Branch (ETB)
# National Center for Advancing Translational Sciences (NCATS), Rockville, MD
# National Institute of Health (NIH), Bethesda, Maryland
# [1] Sakurai, M et al. A miniaturized screen for inhibitors of Jumonji histone demethylases. Mol Biosyst. 2010 Feb;6(2):357-64. doi: 10.1039/b912993f. Epub 2009 Oct 8.
# 1536-well Black, solid bottom, medium binding assay plate is purchased from Greiner Bio-one. The enzymes (KDM5B) and substrate (H3K4me3/2) are provided by the principal investigators. The buffer for this assay is composed of 50mM HEPES at pH 7.5 with 0.01% Tween-20.
# FDH coupled qHTS protocol:
# Three microliter enzyme mix (buffer + 200nM KDM5BDeltaAP final concentration) is dispensed into the assay plate using the BioRAPTR Flying Reagent Dispenser (FRD; Beckton-Dickenson). Compound (at various final concentration) and control solution is pin transferred to the assay plate using the Kalypsys 1536-pin tool apparatus. The assay plate is incubated for 10 min at room temperature followed by addition of 1uL substrate mix (buffer + 100uM ascorbic acid, 50uM ferrous ammonium sulfate, 12.5uM H3K4Me3, 25uM a-ketoglutarate, 0.25 mM NAD+, 0.25 U/mL formaldehyde dehydrogenase using the FRD yielding a total reaction volume of 4 uL. Initial fluorescence (Read1) is detected using the PerkinElmer ViewLux plate reader equipped with 340 nm excitation and 450 nm emission filters. The final fluorescence (Read2) signal is obtained after 30 min of room temperature incubation. Delta RFU is calculated (Read2 - Read1) and is used to generated dose response curves
# Potency is read from the fitted curve at half-maximal effect.
# Sequence of Lysine-specific demethylase 5B (Homo sapiens) (Q9UGL1 whole entry, looked up): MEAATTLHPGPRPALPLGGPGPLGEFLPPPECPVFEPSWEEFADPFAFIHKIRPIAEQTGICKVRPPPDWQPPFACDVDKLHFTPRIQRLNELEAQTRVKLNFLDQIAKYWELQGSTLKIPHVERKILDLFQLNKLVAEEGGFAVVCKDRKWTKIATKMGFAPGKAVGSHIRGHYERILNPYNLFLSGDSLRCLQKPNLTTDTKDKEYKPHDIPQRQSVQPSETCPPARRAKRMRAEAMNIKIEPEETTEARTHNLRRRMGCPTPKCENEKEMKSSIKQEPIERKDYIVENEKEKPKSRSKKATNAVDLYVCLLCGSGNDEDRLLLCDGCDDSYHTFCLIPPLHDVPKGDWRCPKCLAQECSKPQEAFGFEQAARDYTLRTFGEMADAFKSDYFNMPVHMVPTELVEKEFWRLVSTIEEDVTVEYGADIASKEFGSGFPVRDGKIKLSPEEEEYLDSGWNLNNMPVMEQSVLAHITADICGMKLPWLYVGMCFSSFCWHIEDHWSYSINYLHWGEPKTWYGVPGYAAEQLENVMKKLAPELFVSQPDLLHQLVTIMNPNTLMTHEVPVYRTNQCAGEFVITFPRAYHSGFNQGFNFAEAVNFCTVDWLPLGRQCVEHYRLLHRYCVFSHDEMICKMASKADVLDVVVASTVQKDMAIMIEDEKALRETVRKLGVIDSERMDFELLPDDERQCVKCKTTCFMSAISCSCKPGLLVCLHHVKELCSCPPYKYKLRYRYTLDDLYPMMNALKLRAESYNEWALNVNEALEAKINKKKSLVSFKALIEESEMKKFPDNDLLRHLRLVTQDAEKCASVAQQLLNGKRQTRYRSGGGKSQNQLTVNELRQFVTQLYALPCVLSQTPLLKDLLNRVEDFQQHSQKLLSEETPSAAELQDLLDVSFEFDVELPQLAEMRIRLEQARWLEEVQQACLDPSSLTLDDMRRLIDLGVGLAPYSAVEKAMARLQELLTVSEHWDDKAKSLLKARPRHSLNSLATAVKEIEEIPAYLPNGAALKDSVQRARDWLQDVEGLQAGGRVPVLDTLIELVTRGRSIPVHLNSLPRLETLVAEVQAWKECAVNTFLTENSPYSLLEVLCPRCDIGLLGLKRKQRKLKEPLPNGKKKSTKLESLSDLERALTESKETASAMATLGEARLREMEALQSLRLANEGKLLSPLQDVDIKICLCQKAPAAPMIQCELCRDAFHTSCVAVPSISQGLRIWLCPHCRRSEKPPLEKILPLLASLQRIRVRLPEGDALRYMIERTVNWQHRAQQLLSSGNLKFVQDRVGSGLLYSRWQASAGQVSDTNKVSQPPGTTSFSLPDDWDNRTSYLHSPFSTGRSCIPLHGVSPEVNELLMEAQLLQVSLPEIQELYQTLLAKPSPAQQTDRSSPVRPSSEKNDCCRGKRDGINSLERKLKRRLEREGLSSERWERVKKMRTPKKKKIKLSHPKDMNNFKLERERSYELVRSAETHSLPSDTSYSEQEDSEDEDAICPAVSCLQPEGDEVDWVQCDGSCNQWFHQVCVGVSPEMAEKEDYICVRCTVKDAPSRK
Structure (SMILES),"activity, negative = inhibition",Potency
CCc1c(C)[nH]c2c1C(=O)C(CN1CCOCC1)CC2 (stereo not given),-7.33% (inactive),–
CC(C)(C)c1ccc(C(=O)CCCN2CCC(OC(c3ccccc3)c3ccccc3)CC2)cc1,-23.6% (inactive),–
O=C1CC2(CCCC2)CC(=O)N1CCCCN1CCN(c2ncccn2)CC1,-25.9% (inactive),–
COCCCC/C(=N\OCCN)c1ccc(C(F)(F)F)cc1,-1.31% (inactive),–
NS(=O)(=O)c1cc2c(cc1Cl)NC(C1CC3C=CC1C3)NS2(=O)=O (stereo not given),-8.57% (inactive),–
CCN(CC)CCCN(c1ccccc1)C1Cc2ccccc2C1,-3.28% (inactive),–
C[C@]12CCC(=O)C=C1CC[C@@H]1[C@@H]2CC[C@@]2(C)[C@H]1CC[C@]2(O)C(=O)CO,2.19% (inactive),–
CC(=O)Nc1nnc(S(N)(=O)=O)s1,-2.15% (inactive),–
O=c1[nH]c(=O)n([C@H]2C[C@H](O)[C@@H](CO)O2)cc1Br,-3.12% (inactive),–
CCN(CC)CCNC(=O)c1cc(S(C)(=O)=O)ccc1OC,-7.8% (inactive),–
CC(C)[N+](C)(CCOC(=O)C1c2ccccc2Oc2ccccc21)C(C)C,-7.08% (inactive),–
NC(N)=NC(=O)Cc1c(Cl)cccc1Cl,1.49% (inactive),–
C[N+](C)(C)CCCCCCCCCC[N+](C)(C)C,-10.2% (inactive),–
Nc1nc(N)c2nc(-c3ccccc3)c(N)nc2n1,–,39.8 µM (active)
Fc1ccc(C(c2ccc(F)cc2)N2CCN(C/C=C/c3ccccc3)CC2)cc1,-20% (inactive),–
CC(=O)OC(C)C[N+](C)(C)C (stereo not given),-2.41% (inactive),–
CNC1(C)C2CCC(C2)C1(C)C (stereo not given),-6.54% (inactive),–
CCN(CC)CC(=O)Nc1c(C)cccc1C,2.48% (inactive),–
CCCC(C(=O)OCCN(CC)CC)(c1ccccc1)c1ccccc1,-0.691% (inactive),–
OC(CCN1CCCCC1)(c1ccccc1)C1CCCCC1 (stereo not given),-2.4% (inactive),–

Structure (SMILES),"activity, negative = inhibition",Potency
C=CCc1ccccc1OCC(O)CNC(C)C (stereo not given),-3.34% (inactive),–
CN1CCN(CC(=O)N2c3ccccc3C(=O)Nc3cccnc32)CC1,-10.9% (inactive),–
C(=C\c1ccccc1)/CN1CCN(C(c2ccccc2)c2ccccc2)CC1,-23.9% (inactive),–
CCCCCN(CCCCC)C(=O)C(CCC(=O)O)NC(=O)c1ccc(Cl)c(Cl)c1 (stereo not given),-1.99% (inactive),–
COCCc1ccc(OCC(O)CNC(C)C)cc1 (stereo not given),-6.96% (inactive),–
CCO/C([O-])=N/c1c[n+](N2CCOCC2)no1,4.04% (inactive),–
C[C@]12C=CC(=O)C=C1CC[C@H]1[C@@H]3C[C@@H](O)[C@](O)(C(=O)CO)[C@@]3(C)C[C@H](O)[C@@]12F,-2.57% (inactive),–
CN(C)CCCN1c2ccccc2Sc2ccc(C(F)(F)F)cc21,-10.7% (inactive),–
CC(C)NCC(O)c1cc(O)cc(O)c1 (stereo not given),-9.82% (inactive),–
O=C1NCN(c2ccccc2)C12CCN(CCCC(c1ccc(F)cc1)c1ccc(F)cc1)CC2,-18.5% (inactive),–
CC1=NS(=O)(=O)c2cc(Cl)ccc2N1,-6.08% (inactive),–
N[C@@H](COP(=O)(O)O)C(=O)O,1.82% (inactive),–
Cc1cc(C)c(/C=C2\C(=O)Nc3ccccc32)[nH]1,-0.923% (inactive),–
CC(=O)[C@@]1(O)CC[C@H]2[C@@H]3CCC4=CC(=O)CC[C@]4(C)[C@H]3CC[C@@]21C,-3.99% (inactive),–
CC(C(=O)O)c1ccc(CC2CCCC2=O)cc1 (stereo not given),-1.48% (inactive),–
Cc1ccc(Cl)c(Nc2ccccc2C(=O)O)c1Cl,-7.35% (inactive),–
CCc1cccc(N(C)C(N)=Nc2cccc3ccccc23)c1,-5.88% (inactive),–
CO[C@@]1(NC(=O)CSCC#N)C(=O)N2C(C(=O)O)=C(CSc3nnnn3C)CS[C@@H]21,-8.33% (inactive),–
c1ccc2c(c1)CCCC2C1=NCCN1 (stereo not given),-3.74% (inactive),–
C[C@H](CS)C(=O)N1CCC[C@H]1C(=O)O,-18% (inactive),–
